# According to PubChem BioAssay (EPA / NIEHS):
# Inconclusive results are not listed. Activity calls are given as the source filed them. The calls were made as follows, unless noted: active = hit-call score of the fitted dose curve at least 0.9, where 1 is the maximum; inconclusive = response in the unintended direction; inactive = score below 0.9.
# What was measured:
# [1] = molecular target: human Retinoid X Receptor beta (RXRb), RXRB (gene 6257) (UniProt P28702); test: ATG_RXRb_TRANS: Attagene TRANS-FACTORIAL HepG2 Assay for human Retinoid X Receptor beta (RXRb) (AID 2283013)
# Procedure, shortened: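 Readout is reporter transcript induction after 24 h dosing. It is measured by RT-PCR of total RNA followed by fluorescent capillary electrophoresis. HepG2 liver cells carry transfected multiple reporter units driven by an exogenous RXRb-Gal4 fusion; activity is relative to DMSO.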
# [2] = molecular target: Retinoic acid receptor RXR-alpha (Homo sapiens) (UniProt P19793); test: ATG_RXRa_TRANS: Attagene TRANS-FACTORIAL HepG2 Assay for human Retinoid X Receptor alpha (RXRa) (AID 2283012)
# Procedure, shortened: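 TRANS format reporting activity of exogenous RXRa-Gal4 chimera in transiently transfected HepG2, 24 h exposure. Reporter transcripts quantified by RT-PCR with capillary electrophoresis, with gain of signal scored relative to DMSO.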
# [3] = molecular target: human Thyroid Receptor alpha (THRa1), THRA (gene 7067) (UniProt P10827); test: ATG_THRa1_TRANS: Attagene TRANS-FACTORIAL HepG2 Assay for human Thyroid Receptor alpha (THRa1) (AID 2283014)
# Procedure, shortened: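 HepG2 cells transiently transfected with multiplexed GAL4-UAS reporter units for exogenous chimeric THRa1-Gal4; reporter mRNA measured 24 h after dosing by RT-PCR, 6-FAM labelling, HpaI digestion and capillary electrophoresis. Gain-of-signal fitted versus DMSO baseline.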
# [4] = read-out: E-selectin (Homo sapiens) (UniProt P16581); test: BSK_3C_Eselectin: BioMAP Diversity Plus: 3C Assay for Eselectin Biomarker Activity (AID 2283015; active = hit-call score of the fitted dose curve at least 0.9, where 1 is the maximum; inactive = score below 0.9;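 as to outcome: cell surface E-selectin protein quantified by ELISA 24 h after dosing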); conditions: primary human endothelial cells (HUVEC); actives raise or lower the signal
# Procedure, shortened: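 Primary human umbilical vein endothelial cells (3C system) were dosed with chemical and cell-surface E-selectin measured by ELISA 24 h later. Bidirectional curve fitting used DMSO as negative control and baseline.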
# [5] = read-out: Interleukin-1 alpha (IL1a), IL1A (gene 3552); test: BSK_BE3C_IL1a: BioMAP Diversity Plus: BE3C Assay for Interleukin-1 alpha (IL1a) Biomarker Activity (AID 2283016; active = hit-call score of the fitted dose curve at least 0.9, where 1 is the maximum; inactive = score below 0.9); conditions: primary human bronchial epithelial cells; actives raise or lower the signal
# Procedure, shortened: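 IL-1a measured by ELISA after 24 h treatment of human primary bronchial epithelial cells, with gain or loss of signal fitted versus DMSO. Parallel cultures stained with SRB gauge overt cytotoxicity.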
# [6] = read-out: Monocyte Chemoattractant Protein-1 (MCP1), CCL2 (gene 6347); test: BSK_3C_MCP1: BioMAP Diversity Plus: 3C Assay for Monocyte Chemoattractant Protein-1 (MCP1) Biomarker Activity (AID 2283017; active = hit-call score of the fitted dose curve at least 0.9, where 1 is the maximum; inactive = score below 0.9); conditions: primary human endothelial cells (HUVEC); actives raise or lower the signal
# Procedure, shortened: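 Primary human umbilical vein endothelial cells (3C system) were exposed to test chemical for 24 h, after which MCP-1 was quantified by ELISA. Activity was fitted bidirectionally against DMSO as negative control and baseline.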
# [7] = read-out: Monocyte Chemoattractant Protein-1 (MCP1), CCL2 (gene 6347); test: BSK_4H_MCP1: BioMAP Diversity Plus: 4H Assay for Monocyte Chemoattractant Protein-1 (MCP1) Biomarker Activity (AID 2283018; active = hit-call score of the fitted dose curve at least 0.9, where 1 is the maximum; inactive = score below 0.9); conditions: primary human endothelial cells (HUVEC); actives raise or lower the signal
# Procedure, shortened: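 ELISA of MCP-1 (CCL2) 24 h after chemical dosing of HUVEC in the BioMAP 4H system. Gain or loss versus DMSO fitted; parallel SRB staining (560 nm) tracked overt cytotoxicity.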
# [8] = read-out: Human Leukocyte Antigen - DR isotype (HLADR), HLA-DRA (gene 3122); test: BSK_3C_HLADR: BioMAP Diversity Plus: 3C Assay for Human Leukocyte Antigen - DR isotype (HLADR) Biomarker Activity (AID 2283019; active = hit-call score of the fitted dose curve at least 0.9, where 1 is the maximum; inactive = score below 0.9;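 as to outcome: ELISA of cell-surface HLA-DR on HUVEC 24 h after dosing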); conditions: primary human endothelial cells (HUVEC); actives raise or lower the signal
# Procedure, shortened: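 Primary human umbilical vein endothelial cells (3C system) were dosed with compound and cell-surface HLA-DR was quantified by ELISA at 24 h. Activity was fitted bidirectionally against DMSO as negative control and baseline.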
# [9] = read-out: Interleukin-8 (IL8), CXCL8 (gene 3576); test: BSK_3C_IL8: BioMAP Diversity Plus: 3C Assay for Interleukin-8 (IL8) Biomarker Activity (AID 2283020; active = hit-call score of the fitted dose curve at least 0.9, where 1 is the maximum; inactive = score below 0.9); conditions: primary human endothelial cells (HUVEC); actives raise or lower the signal
# Procedure, shortened: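 IL-8 was measured by ELISA in HUVEC cultures 24 h after chemical dosing, with gain or loss of signal fitted relative to DMSO. Parallel SRB total-protein staining tracked overt cytotoxicity.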
# human Thyroid Receptor alpha (THRa1), THRA (gene 7067), sequence (P10827 whole entry, looked up, the tested form may be a part): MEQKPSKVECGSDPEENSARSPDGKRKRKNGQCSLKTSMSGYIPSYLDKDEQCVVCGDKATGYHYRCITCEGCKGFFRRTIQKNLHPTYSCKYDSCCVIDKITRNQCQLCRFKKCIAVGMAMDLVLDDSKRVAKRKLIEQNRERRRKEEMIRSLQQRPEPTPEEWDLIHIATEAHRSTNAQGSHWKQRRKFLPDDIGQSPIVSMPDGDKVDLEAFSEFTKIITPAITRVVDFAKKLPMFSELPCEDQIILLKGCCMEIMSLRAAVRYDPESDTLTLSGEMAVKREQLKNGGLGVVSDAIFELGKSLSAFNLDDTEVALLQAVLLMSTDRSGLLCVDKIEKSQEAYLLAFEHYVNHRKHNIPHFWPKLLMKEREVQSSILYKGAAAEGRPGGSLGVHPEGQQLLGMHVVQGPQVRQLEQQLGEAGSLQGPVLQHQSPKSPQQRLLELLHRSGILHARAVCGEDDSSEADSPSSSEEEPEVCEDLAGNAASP
# E-selectin (Homo sapiens), sequence (P16581 whole entry, looked up): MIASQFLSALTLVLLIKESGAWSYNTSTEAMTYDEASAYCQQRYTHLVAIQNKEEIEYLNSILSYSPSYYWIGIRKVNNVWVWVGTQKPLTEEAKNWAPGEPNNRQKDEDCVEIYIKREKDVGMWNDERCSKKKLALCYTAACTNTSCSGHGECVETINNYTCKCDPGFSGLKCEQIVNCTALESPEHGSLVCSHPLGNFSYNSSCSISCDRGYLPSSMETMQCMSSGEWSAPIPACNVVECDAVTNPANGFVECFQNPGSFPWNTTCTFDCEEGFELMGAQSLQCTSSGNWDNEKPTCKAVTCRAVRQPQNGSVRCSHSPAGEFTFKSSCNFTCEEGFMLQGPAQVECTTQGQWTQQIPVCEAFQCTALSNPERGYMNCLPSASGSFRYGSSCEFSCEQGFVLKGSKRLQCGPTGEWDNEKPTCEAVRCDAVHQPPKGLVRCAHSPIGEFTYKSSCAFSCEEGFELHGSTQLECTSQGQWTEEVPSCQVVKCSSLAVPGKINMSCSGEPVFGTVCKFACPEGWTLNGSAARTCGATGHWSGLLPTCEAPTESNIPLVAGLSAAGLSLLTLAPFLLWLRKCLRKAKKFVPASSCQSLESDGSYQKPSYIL
# Retinoic acid receptor RXR-alpha (Homo sapiens), sequence (P19793 whole entry, looked up, the tested form may be a part): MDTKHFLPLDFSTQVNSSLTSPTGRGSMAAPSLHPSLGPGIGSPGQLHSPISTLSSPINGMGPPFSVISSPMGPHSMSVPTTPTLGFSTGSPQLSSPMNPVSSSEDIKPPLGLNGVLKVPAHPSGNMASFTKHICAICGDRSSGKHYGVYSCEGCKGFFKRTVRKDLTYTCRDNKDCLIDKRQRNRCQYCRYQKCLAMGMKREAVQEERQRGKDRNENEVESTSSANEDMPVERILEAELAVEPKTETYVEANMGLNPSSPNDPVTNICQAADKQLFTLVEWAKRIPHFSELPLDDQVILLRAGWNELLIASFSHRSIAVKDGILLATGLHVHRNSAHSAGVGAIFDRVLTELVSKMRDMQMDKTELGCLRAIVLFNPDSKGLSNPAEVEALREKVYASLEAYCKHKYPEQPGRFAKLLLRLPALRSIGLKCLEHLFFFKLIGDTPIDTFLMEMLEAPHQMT
# human Retinoid X Receptor beta (RXRb), RXRB (gene 6257), sequence (P28702 whole entry, looked up, the tested form may be a part): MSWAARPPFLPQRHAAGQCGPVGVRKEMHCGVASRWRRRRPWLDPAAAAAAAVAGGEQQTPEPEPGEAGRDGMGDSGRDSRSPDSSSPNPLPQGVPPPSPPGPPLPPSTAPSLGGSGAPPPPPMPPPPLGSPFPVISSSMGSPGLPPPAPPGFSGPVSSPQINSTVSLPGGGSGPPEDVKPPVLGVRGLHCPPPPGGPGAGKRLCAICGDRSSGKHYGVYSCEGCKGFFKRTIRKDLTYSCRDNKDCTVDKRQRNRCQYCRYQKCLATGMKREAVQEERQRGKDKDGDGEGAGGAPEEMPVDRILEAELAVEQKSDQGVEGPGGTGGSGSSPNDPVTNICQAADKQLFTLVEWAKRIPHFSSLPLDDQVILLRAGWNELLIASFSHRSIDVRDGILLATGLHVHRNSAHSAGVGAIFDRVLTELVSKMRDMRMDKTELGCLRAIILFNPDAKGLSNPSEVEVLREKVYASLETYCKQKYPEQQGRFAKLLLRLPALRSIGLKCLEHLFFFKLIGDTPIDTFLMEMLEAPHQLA
smiles,measurement,setting,value
CCCCC/C=C\CCC=O,outcome,[1],inactive
CCOC(=O)CC,outcome,[2],inactive
same,outcome,[3],inactive
NNC(=O)c1cccc(C(=O)NN)c1,outcome,[1],inactive
O=S(=O)(O)CC(O)CCl (configuration not stated),outcome,[1],inactive
O=c1c2ccccc2nnn1CCl,outcome,[1],inactive
C(=CC=Nc1ccccc1)C=CNc1ccccc1,outcome,[1],inactive
CC(C)CCCCCOC(=O)CCS,outcome,[1],inactive
CCO[Si](CCCN=C=O)(OCC)OCC,outcome,[2],inactive
same,outcome,[3],inactive
same,outcome,[4],inactive
same,outcome,[5],inactive
same,outcome,[6],inactive
same,outcome,[7],inactive
same,outcome,[8],inactive
same,outcome,[9],inactive
O=C(c1ccccc1)c1ccc(O)c(O)c1O,outcome,[2],inactive
same,outcome,[3],inactive
CN(C)c1ccc(N=Nc2ccccc2C(=O)O)cc1,outcome,[1],inactive
COC(=O)c1ccc2cc(C(=O)OC)ccc2c1,outcome,[2],inactive
same,outcome,[3],inactive
O=C(OCC1CCC2OC2C1)C1CCC2OC2C1 (configuration not stated),outcome,[1],inactive
Cn1c(=O)[nH]c2ncn(C)c2c1=O,outcome,[1],inactive
Cc1oncc1C(=O)Nc1ccc(C(F)(F)F)cc1,outcome,[2],inactive
same,outcome,[3],inactive
O=C(O)c1cc2ccccc2nc1C(=O)O,outcome,[1],inactive
CCCCCC/C=C/C=O,outcome,[1],inactive
COC(=O)c1c(C)cc(O)c(C)c1O,outcome,[1],inactive
same,outcome,[3],inactive
CC(C)=CCCC(C)C=O (configuration not stated),outcome,[1],inactive
CC(=O)Nc1ccc2c(c1)Cc1cc(NC(C)=O)ccc1-2,outcome,[1],inactive
FC(F)=C(F)OC(F)(F)C(F)(F)C(F)(F)F,outcome,[1],inactive
CCN(CCC#N)c1ccc(N=Nc2c(Cl)cc([N+](=O)[O-])cc2Cl)cc1,outcome,[2],inactive
same,outcome,[3],inactive
c1ccc(-c2ccccn2)nc1,outcome,[2],inactive
same,outcome,[3],inactive
same,outcome,[4],inactive
same,outcome,[5],inactive
same,outcome,[6],inactive
same,AC50,[7],20 µM (active)
same,outcome,[8],inactive
same,outcome,[9],inactive
Cc1cc(C)c(C)c(O)c1,outcome,[1],inactive
same,outcome,[3],inactive
CC1(C)O[C@@H]2C[C@H]3[C@@H]4C[C@H](F)C5=CC(=O)C=C[C@]5(C)[C@@]4(F)[C@@H](O)C[C@]3(C)[C@]2(C(=O)CO)O1,outcome,[1],inactive
CCc1c(C(=O)O)c(=O)cnn1-c1ccc(Cl)cc1,outcome,[1],inactive
CCc1nccnc1C,outcome,[2],inactive
same,outcome,[3],inactive
O=C1CCC(=O)N1Cl,outcome,[2],inactive
same,outcome,[3],inactive
O=C(Cl)c1cc(C(=O)Cl)cc(C(=O)Cl)c1,outcome,[2],inactive
same,outcome,[3],inactive
same,AC50,[4],15.1 µM (active)
same,AC50,[5],29.5 µM (active)
same,AC50,[6],11.6 µM (active)
same,AC50,[7],12.8 µM (active)
same,AC50,[8],10.5 µM (active)
same,AC50,[9],9.93 µM (active)
Cc1cc(C)c(C)cc1C,outcome,[1],inactive
Cc1cc(O)c(Cl)c(C)c1Cl,outcome,[1],inactive
CCCCCCOC(=O)C(C)CC (configuration not stated),outcome,[2],inactive
same,outcome,[3],inactive
CC(C)(c1cc(Br)c(OCCO)c(Br)c1)c1cc(Br)c(OCCO)c(Br)c1,AC50,[2],81 µM (active)
same,AC50,[4],16.2 µM (active)
same,outcome,[5],inactive
same,AC50,[6],11.7 µM (active)
same,AC50,[7],5.24 µM (active)
same,AC50,[8],18.6 µM (active)
same,AC50,[9],16.2 µM (active)
O=c1c2ccccc2oc2ccccc12,outcome,[2],inactive
same,outcome,[3],inactive
same,outcome,[4],inactive
same,AC50,[5],0.173 µM (active)
same,outcome,[6],inactive
same,outcome,[7],inactive
same,outcome,[8],inactive
same,outcome,[9],inactive
C/C=C\C/C=C/CCCCCCCCOC(C)=O,outcome,[2],inactive
same,outcome,[3],inactive
same,AC50,[4],19.6 µM (active)
same,AC50,[5],12.1 µM (active)
same,outcome,[6],inactive
same,outcome,[7],inactive
same,AC50,[8],27 µM (active)
same,outcome,[9],inactive
C=C(C)[C@@H]1CCC2=CCC[C@@H](C)[C@]2(C)C1,AC50,[1],47.6 µM (active)
OC1CCCCCCCCCCC1,AC50,[1],44.6 µM (active)
CC(=O)OC1C2(C)CCC(C2)C1(C)C (configuration not stated),outcome,[1],inactive
same,outcome,[3],inactive
O=P(O)(O)Oc1ccccc1,outcome,[1],inactive
same,AC50,[3],8.7 µM (active)
C=C1C2CCC(C2)C1(C)C (configuration not stated),outcome,[1],inactive
same,outcome,[3],inactive
O=C(O)c1ccccc1Nc1cccc(C(F)(F)F)c1,outcome,[3],inactive
CC1=Nc2ccc3ccccc3c2C1(C)C,outcome,[1],inactive
same,outcome,[3],inactive
OCCc1ccncc1,outcome,[3],inactive
